The results in this text go back to PubChem BioAssay (Tox21).

A number with no mark means an inactive call. Results filed as inconclusive are left out. Active and inactive are the calls of the source. Unless noted, calls come from the whole dose curve; as a rule, active = well fitted curve in the direction sought with a large enough effect in the repeat runs; inconclusive = weak or mixed curves; inactive = no such curve, though single readings can be large; an effect the other way counts as inactive or inconclusive.

Assay [1] can be described thus: qHTS assay to test for compound auto fluorescence at 535 nm (green) in HEK293 cells (AID 720680). On the technique in general: Quantitative high-throughput screening tests each substance at several concentrations.
A short description of assay [2]: qHTS assay to test for compound auto fluorescence at 460 nm (blue) in HEK293 cell free culture (AID 720681). A digest of the protocol:
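Test compounds were pinned into cell-free culture medium (DMEM with 10% FBS) and fluorescence was read directly at Ex/Em 405/460 nm. Signals were expressed as fluorescence equivalents of triamterene, with DMSO vehicle as control.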

A short description of assay [3]: qHTS assay to test for compound auto fluorescence at 535 nm (green) in HEK293 cell free culture (AID 720682). The method in brief: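 Green-label autofluorescence (485 nm excitation, 535 nm emission) measured on compound added to cell-free culture medium (DMEM, 10% FBS). Output is expressed relative to fluorescein.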
A short description of assay [4]: qHTS assay to test for compound auto fluorescence at 590 nm (red) in HEK293 cell free culture (AID 720683). The method in brief: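 Tox21 10K library compounds were pinned into cell-free DMEM with 10% FBS and fluorescence was read at excitation 540 nm. Activity is expressed as Rose Bengal sodium equivalency.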
A short description of assay [5]: qHTS assay to test for compound auto fluorescence at 590 nm (red) in HepG2 cell free culture (AID 720684). The method in brief:
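Ex 540 / Em 590 nm read of compound in cell-free MEM (10% FBS). Rose Bengal sodium reference.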

Assay [6] is described as follows: qHTS assay to test for compound auto fluorescence at 460 nm (blue) in HepG2 cell free culture (AID 720685). The method in brief:
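Cell-free plates of MEM plus 10% FBS received 23 nL compound or DMSO vehicle; blue-channel (405/460 nm) intensity scored against triamterene as reference fluorophore.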

The nature of assay [7]: qHTS assay to test for compound auto fluorescence at 535 nm (green) in HepG2 cell free culture (AID 720686).
A short description of assay [8]: qHTS assay to test for compound auto fluorescence at 460 nm (blue) in HepG2 cells (AID 720687). A digest of the protocol:
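Cells (2,000/well in MEM with 10% FBS) attached overnight at 37 C, then were exposed to compound or DMSO for 1 hr at 37 C, 5% CO2. Fluorescence read at Ex/Em 405/460 nm, expressed as triamterene-equivalent signal.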

Assay [9] deals with Glucocorticoid receptor (Homo sapiens) (UniProt P04150). Briefly: qHTS assay to identify small molecule agonists of the glucocorticoid receptor (GR) signaling pathway (AID 720691; active = well fitted activation curve with a large enough effect in the signal ratio in the repeat runs, not every such curve was filed as active; the % refers to the signal ratio). The method in brief:
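Cells: GR-bla HeLa, endogenous GR with stably integrated GRE-beta-lactamase reporter. Treatment 18 h, 37 C, compounds delivered in DMSO. Detection via LiveBLAzer B/G FRET substrate, 2 h RT, fluorescence intensity.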

For assay [10] the target is unchanged. Nature of the assay: qHTS assay to identify small molecule antagonists of the glucocorticoid receptor (GR) signaling pathway (AID 720692; active = well fitted inhibition curve with a large enough effect in the signal ratio in the repeat runs, not every such curve was filed as active; the % refers to the signal ratio). The method in brief: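 Quantitative HTS in antagonist format: HeLa cells expressing endogenous GR and a stably integrated GRE-bla reporter, stimulated with 5 nM dexamethasone (final) alongside test compounds for 18 h.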

Assay [11] in a line: qHTS assay to identify small molecule antagonists of the glucocorticoid receptor (GR) signaling pathway - cell viability counter screen (AID 720693). Note: nearly all actives have a fitted effect of over 55% in size.
The nature of assay [12]: qHTS assay for identifying genotoxic compounds that show differential cytotoxicity against isogenic chicken DT40 cell lines with known DNA damage response pathways - wild type cell line (AID 743012). Note: nearly all actives have a fitted effect of over 60% in size. Note: potency is the fitted concentration of half-maximal effect. The method in brief:
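Luminescent ATP viability signal (CellTiter-Glo, 30 min RT) recorded after wild type DT40 cells were incubated with compounds for 40 h at 37 C/5% CO2.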

Assay [13] in a line: qHTS assay for identifying genotoxic compounds that show differential cytotoxicity against isogenic chicken DT40 cell lines with known DNA damage response pathways - Rev3 mutant cell line (AID 743014). Note: nearly all actives have a fitted effect of over 55% in size. Note: potency is the fitted concentration of half-maximal effect.
Assay [14] can be described thus: qHTS assay for identifying genotoxic compounds that show differential cytotoxicity against isogenic chicken DT40 cell lines with known DNA damage response pathways - Rad54/Ku70 mutant cell line (AID 743015). Note: nearly all actives have a fitted effect of over 60% in size. Note: potency is the fitted concentration of half-maximal effect.
Assay [15] in a line: qHTS assay to identify small molecule antagonists of the androgen receptor (AR) signaling pathway - cell viability counter screen (AID 743033; note: nearly all actives have a fitted effect of over 45% in size).
Assay [16] addresses Androgen receptor (Homo sapiens) (UniProt P10275). Nature of the assay: qHTS assay to identify small molecule agonists of the androgen receptor (AR) signaling pathway (AID 743036; active = well fitted activation curve with a large enough effect in the signal ratio in the repeat runs, with a control signal flat, not every such curve was filed as active; the % refers to the signal ratio). The method in brief: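 AR-UAS-bla HEK293 cells, plated 4 h before dosing, were treated with compound for 16 h at 37C. beta-Lactamase reporter read after 2 h with LiveBLAzer B/G FRET substrate at room temperature.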

Assay [17] has the same target. Briefly: qHTS assay to identify small molecule agonists of the androgen receptor (AR) signaling pathway using the MDA cell line (AID 743040; note: nearly all actives have a fitted effect of over 20% in size). The method in brief:
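Cell-based luciferase reporter: MDA-kb2, MMTV promoter (AR + GR response elements). 16 h compound exposure at 37C; ONE-Glo, 30 min RT, luminescence.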

Assay [18] is described as follows: qHTS assay to identify small molecule antagonists of the androgen receptor (AR) signaling pathway using the MDA cell line - cell viability counter screen (AID 743041; note: nearly all actives have a fitted effect of over 45% in size). A digest of the protocol:
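In this qHTS counter assay, fluorescence intensity after CellTiter-Fluor addition indicated viability of MDA-kb2 AR-luc cells given compounds and R1881 for 16 h at 37C.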

The target in assay [19] is Androgen receptor (Homo sapiens) (UniProt P10275). Briefly: qHTS assay to identify small molecule antagonists of the androgen receptor (AR) signaling pathway using the MDA cell line (AID 743042; note: nearly all actives have a fitted effect of over 55% in size). A digest of the protocol: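 MDA-kb2 cells (human breast carcinoma, stably carrying an MMTV-luciferase reporter responsive to AR and GR) were plated at 3,000 cells/well and preincubated 5 hr at 37C, then given compound plus R1881 agonist for 16 h. ONE-Glo luminescence was read.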
Chain of Androgen receptor (Homo sapiens) (P10275 whole entry, looked up): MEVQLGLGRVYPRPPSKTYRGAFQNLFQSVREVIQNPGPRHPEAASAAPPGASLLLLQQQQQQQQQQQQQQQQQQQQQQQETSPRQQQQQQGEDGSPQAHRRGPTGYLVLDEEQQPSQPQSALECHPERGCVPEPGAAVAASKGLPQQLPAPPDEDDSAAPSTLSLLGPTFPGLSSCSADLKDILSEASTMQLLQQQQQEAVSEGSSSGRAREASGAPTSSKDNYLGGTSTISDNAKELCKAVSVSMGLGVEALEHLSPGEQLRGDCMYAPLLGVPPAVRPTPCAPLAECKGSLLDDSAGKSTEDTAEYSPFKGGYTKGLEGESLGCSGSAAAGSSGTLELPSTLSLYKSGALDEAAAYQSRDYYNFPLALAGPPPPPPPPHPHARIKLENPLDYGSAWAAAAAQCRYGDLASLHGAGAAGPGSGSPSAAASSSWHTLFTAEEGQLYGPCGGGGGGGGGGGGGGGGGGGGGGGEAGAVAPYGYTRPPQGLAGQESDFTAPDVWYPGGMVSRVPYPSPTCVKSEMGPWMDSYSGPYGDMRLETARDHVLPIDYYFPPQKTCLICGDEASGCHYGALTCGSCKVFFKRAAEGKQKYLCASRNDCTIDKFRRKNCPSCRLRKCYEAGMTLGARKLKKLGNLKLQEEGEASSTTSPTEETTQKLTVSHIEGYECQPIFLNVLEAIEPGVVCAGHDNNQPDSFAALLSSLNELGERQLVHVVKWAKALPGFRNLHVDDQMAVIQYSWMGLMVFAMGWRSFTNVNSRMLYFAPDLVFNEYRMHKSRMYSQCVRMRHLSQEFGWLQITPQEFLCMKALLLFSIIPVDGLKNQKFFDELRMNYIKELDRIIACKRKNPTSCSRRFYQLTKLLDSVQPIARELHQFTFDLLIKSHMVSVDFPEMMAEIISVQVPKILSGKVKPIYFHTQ

For assay [20] the target is unchanged. Briefly: qHTS assay to identify small molecule antagonists of the androgen receptor (AR) signaling pathway (AID 743035; active = well fitted inhibition curve with a large enough effect in the signal ratio in the repeat runs, not every such curve was filed as active; the % refers to the signal ratio; note: potency is the fitted concentration of half-maximal effect). The method in brief: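 Quantitative HTS of the Tox21 10K library used HEK293 AR-UAS-bla cells stimulated with R1881 alongside compound for 16 h at 37C, followed by beta-lactamase FRET detection (LiveBLAzer B/G, 2 h, RT).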

Chain of Glucocorticoid receptor (Homo sapiens) (P04150 whole entry, looked up): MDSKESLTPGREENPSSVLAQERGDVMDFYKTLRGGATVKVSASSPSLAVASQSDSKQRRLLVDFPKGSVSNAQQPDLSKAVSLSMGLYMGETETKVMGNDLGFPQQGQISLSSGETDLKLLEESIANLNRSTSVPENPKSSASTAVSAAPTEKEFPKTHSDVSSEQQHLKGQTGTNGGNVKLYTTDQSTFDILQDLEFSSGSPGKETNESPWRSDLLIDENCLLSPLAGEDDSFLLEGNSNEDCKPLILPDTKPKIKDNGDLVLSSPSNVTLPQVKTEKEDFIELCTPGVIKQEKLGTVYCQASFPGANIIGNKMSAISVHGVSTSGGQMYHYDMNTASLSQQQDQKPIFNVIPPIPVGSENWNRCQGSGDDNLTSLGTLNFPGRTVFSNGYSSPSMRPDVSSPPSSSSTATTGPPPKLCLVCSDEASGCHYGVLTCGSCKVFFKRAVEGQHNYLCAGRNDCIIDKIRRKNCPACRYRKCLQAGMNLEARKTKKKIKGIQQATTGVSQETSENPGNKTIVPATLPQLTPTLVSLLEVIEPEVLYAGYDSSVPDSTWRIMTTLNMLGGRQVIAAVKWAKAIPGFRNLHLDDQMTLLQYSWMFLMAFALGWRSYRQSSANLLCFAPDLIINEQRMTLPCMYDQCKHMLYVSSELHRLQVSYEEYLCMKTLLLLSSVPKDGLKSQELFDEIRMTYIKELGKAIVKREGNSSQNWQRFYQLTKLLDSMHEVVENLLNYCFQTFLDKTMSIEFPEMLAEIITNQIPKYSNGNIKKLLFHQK

As for `COc1ccccc1OC(=O)Oc1ccccc1OC`, the molecule was called inactive in [1], in assay [3], in assay [4], in [5], in [7] and in [16]. Besides, the Potency entry in assay [2], in assay [6], in assay [8], in assay [9], in [10] and in [11] was “inactive” each time. Further, the Potency entry in assay [12], in [13], in [14], in assay [15], in assay [17] and in assay [18] was “inactive” each time. Besides, the Potency result in assay [19] was “inactive”.

Take `C1CCC2OC2C1` (stereo not given): the molecule was classed as inactive in [1], in assay [3], in [4], in assay [5], in assay [7] and in assay [16]. Further, the Potency entry in assay [2], in assay [6], in assay [8], in assay [9], in assay [10] and in assay [11] was “inactive” throughout. Besides, the Potency entry in [12], in assay [13], in [14], in assay [15], in assay [20] and in assay [17] was “inactive” throughout. Besides, the Potency entry in [18] and in [19] was “inactive” each time.

For the molecule `CCCCCCCCCO`, the call in assay [1], in assay [3], in assay [4], in assay [5] and in [7] was inactive. Moreover, the Potency result in assay [2], in assay [6], in assay [8], in assay [9], in assay [10] and in assay [11] was “inactive” throughout.

Regarding `N#CCc1cccc(C(F)(F)F)c1`, the call in assay [1], in assay [3], in assay [4], in assay [5] and in [7] was inactive. Moreover, the Potency entry in assay [2], in assay [6], in assay [8], in assay [9], in [10] and in assay [11] was “inactive” throughout. For the same molecule, the Potency result in assay [12], in assay [13], in [15] and in assay [18] was “inactive” each time.

`CCCCCCc1ccc(N)cc1`: the result in assay [1], in assay [3], in [4], in [5], in [7] and in assay [16] was inactive. Further, the Potency entry in [2], in assay [6], in assay [8], in assay [9], in assay [10] and in assay [11] was “inactive” each time. Moreover, the Potency entry in [17], in assay [18] and in assay [19] was “inactive” in each case. Moreover, the Potency in assay [12] was 19.3 µM (active); in [13] it was 34.4 µM (active); in assay [14], 43.3 µM (active); in assay [20], 24.5 µM (active).

For the molecule `CC(C)=CCCC(C)CC=O` (stereo not given), the outcome in [1], in assay [3], in [4], in assay [5] and in assay [7] was inactive. Further, the Potency result in [2], in assay [6], in assay [8], in [9], in assay [10] and in assay [11] was “inactive” throughout. The Potency result in [12], in assay [13], in assay [14], in assay [15] and in assay [18] was “inactive” throughout.

With `CC(C)c1cccc(C(C)C)c1NC(=O)NS(=O)(=O)c1cc(C(C)(C)O)co1`, the outcome in assay [1], in [3], in [4], in assay [5] and in assay [7] was inactive. Also, the Potency entry in [2], in assay [6], in [8], in assay [9], in assay [10] and in [11] was “inactive” in each case. The Potency result in assay [12], in [13], in assay [14], in assay [15] and in [18] was “inactive” each time.

Consider `CCCCCCCCN(C)C`, for which the molecule was classed as inactive in assay [1], in assay [3], in [4], in assay [5] and in [7]. Moreover, the Potency result in [2], in assay [6], in [8], in assay [9], in assay [10] and in assay [11] was “inactive” each time. For the same molecule, the Potency entry in [12], in [13], in assay [14], in assay [15] and in assay [18] was “inactive” in each case.

As to `CC/C(=C\C(=N/O)C(N)=O)C(C)[N+](=O)[O-]` (stereo not given), the molecule was classed as inactive in assay [1], in [3], in assay [4], in assay [5] and in [7]. For the same molecule, the Potency entry in assay [2], in assay [6], in assay [8], in [9], in assay [10] and in assay [11] was “inactive” throughout. The Potency entry in [18] was “inactive”. Besides, the results for the Potency in [12], in assay [13] and in [14] were 30.6 µM (active), 24.3 µM (active) and 30.6 µM (active), respectively.

For the molecule `O=c1c2ccccc2nnn1CCl`, the molecule was classed as inactive in assay [1], in assay [3], in [4], in [5] and in [7]. For the same molecule, the Potency result in [2], in assay [6], in [8], in assay [9], in assay [10] and in assay [11] was “inactive” each time. Besides, the Potency result in assay [12], in assay [13], in assay [14], in assay [15] and in assay [18] was “inactive” throughout.

Regarding `c1ccc(OCc2ccc(CCCN3CCOCC3)cc2)cc1`, the molecule was called inactive in assay [1], in assay [3], in assay [4], in assay [5], in [7] and in assay [16]. In addition, the Potency entry in assay [2], in [6], in assay [8], in assay [9], in assay [10] and in assay [11] was “inactive” in each case. For the same molecule, the Potency entry in assay [15] and in [17] was “inactive” each time. In addition, the figures for the Potency in assay [12] and in assay [13] were 0.531 µM (active) and 0.168 µM (active), respectively.

Take `O=C(Cl)c1ccc([N+](=O)[O-])cc1`: the call in assay [1], in assay [3], in assay [4], in assay [5] and in assay [7] was inactive. Further, the Potency result in [2], in assay [6], in [8], in [9], in [10] and in assay [11] was “inactive” each time. Moreover, the Potency entry in assay [12], in assay [13], in assay [14], in assay [20], in assay [18] and in assay [19] was “inactive” in each case.

For the molecule `CCOC(=O)CC(C)C`, the result in assay [1], in [3], in assay [4], in assay [5] and in assay [7] was inactive. Moreover, the Potency result in assay [2], in assay [6], in assay [8], in [9], in assay [10] and in assay [11] was “inactive” in each case. Besides, the Potency entry in assay [12], in assay [13], in assay [15] and in [18] was “inactive” each time.

With `CC(C)(C)c1cc(CCC(=O)OCC(COC(=O)CCc2cc(C(C)(C)C)c(O)c(C(C)(C)C)c2)(COC(=O)CCc2cc(C(C)(C)C)c(O)c(C(C)(C)C)c2)COC(=O)CCc2cc(C(C)(C)C)c(O)c(C(C)(C)C)c2)cc(C(C)(C)C)c1O`, the result in [1], in [3], in [4], in assay [5] and in assay [7] was inactive. Moreover, the Potency result in assay [2], in assay [6], in assay [8], in [9], in assay [10] and in assay [11] was “inactive” throughout. The Potency entry in assay [12], in [13], in [15] and in [18] was “inactive” throughout.

Take `CC(Cc1cccc(C(F)(F)F)c1)NCCOC(=O)c1ccccc1` (stereo not given): the molecule was called inactive in [1], in assay [3], in [4], in assay [5] and in [7]. In addition, the Potency entry in assay [2], in assay [6], in assay [8], in assay [9], in [10] and in assay [11] was “inactive” throughout. Moreover, the figures for the Potency in [12], in assay [13] and in assay [14] were 18.8 µM (active), 23.7 µM (active) and 26.6 µM (active), respectively.
